According to PubChem BioAssay (NCI):
This is part of a sample that, as a whole, favours compounds with a hit. Of some 83,000 tested, about 20% had one in any assay.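 48-hour exposure, single concentration, 96-well plates; percent growth endpoint where 0 means no net growth. Active: below 10.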 Calls of active or inactive are those of the source.

test system: HS 578T breast; assay: NCI-60 one-dose screen, 48 h (100 = growth as untreated, 0 = no growth, -100 = all killed); conditions: 10 µM unless noted
Description: Growth inhibition of the HS 578T human tumor cell line is measured as a screen for anti-cancer activity. Cells are grown in 96 well plates and exposed to the test compound for 48 hours. Compounds are tested at a single concentration, which is 10^-5 M for most compounds. The reported endpoint is percent growth (GI% or GIPRCNT), where numbers from 0 - 100% represent growth inhibition, and numbers from -100% - 0 represent cell death. For example, a value of 40 represents 60% growth inhibition. A value of 0 means no net growth occurred over the course of the experiment. A value of -40 indicates 40% of cells at the beginning of the experiment died by the end of the experiment. A value of -100 means all cells are dead at the end of the experiment.
NCI-60 Human Tumor Cell Lines Screen was performed using the standard one-dose NCI protocol, which is described in more detail at https://dtp.cancer.gov/discovery_development/nci-60/default.htm.
Compounds with GIPRCNT values below 10 were considered active. Activity score was based on GIPRCNT using the following formula: […]
Score is 0 for GIPRCNT values of 100 or above, 50 for GIPRCNT values of 0, and 100 for GIPRCNT values of -100.

Row | Structure (SMILES) | growth
1 | CN1CCN(Cc2ccc(NC(=O)c3cncc(C#Cc4cnc(N)c5ccncc45)c3)cc2C(F)(F)F)CC1 | -0.418% (active)
2 | NC1=NN(O)C2=CC([N+](=O)[O-])C=CC2=N1 (stereo not given) | 98.8% (inactive)
3 | CO[C@H]1NC(=O)N(S(=O)(=O)c2ccc(Cl)cc2)[C@@H]1OC | 100% (inactive)
4 | COc1ccc(OC)c(/C=C2\Oc3cc(OCCCN4CCCC4)ccc3C2=O)c1 | 80.8% (inactive)
5 | C=C[C@@H]1C[C@@H]2Cc3c(C)cc(C)cc3N1O2 | 92.1% (inactive)
6 | Cc1ccc(-c2cc3nc(-c4ccccc4)nc(C(Cl)Cl)n3n2)cc1 | -42.1% (active)
7 | Cc1ccc2[nH]c(=O)c3c(c2c1)Oc1ncn2nc(-c4ccco4)nc2c1C3c1ccc(Cl)cc1 (stereo not given) | 93% (inactive)
8 | CN(CCCCCl)P(=O)(OCc1ccc([N+](=O)[O-])o1)C(F)(F)C[C@H](NC(=O)CNC(=O)c1ccc(N=[N+]=[N-])cc1)C(=O)NCCc1ccc(O)cc1 (stereo not given in full) | 84.4% (inactive)
9 | CNc1ccc(Br)c2c1C(=O)c1ccccc1C2=O | 107% (inactive)
10 | OB(O)c1cccc(-c2nc3ccc4[nH]ncc4c3c3c2CCCC3)c1F | 24.9% (inactive)
11 | COc1ccc(S(=O)(=O)n2cc(C(=O)C(=O)Nc3ccncc3)c3ccccc32)cc1F | 88.1% (inactive)
12 | COc1ccc(S(=O)(=O)NCCCNc2nccc(-c3c(-c4cccc([N+](=O)[O-])c4)nc4sccn34)n2)cc1 | 65.9% (inactive)
13 | Cc1csc(NC(c2ccc(Br)cc2)c2c(C)nc3ccccn23)n1 (stereo not given) | 84.6% (inactive)
14 | O=C(c1c[nH]c(=O)c(-c2ccccc2)c1)c1ccccc1O | 80% (inactive)
15 | O=[N+]([O-])c1cc(S(=O)(=O)Oc2ccccc2)ccc1Cl | -7.12% (active)
16 | N#C/C(=C1C=C/C(=N/O)C(Cl)=C/1)c1ccc(Cl)cc1 | 87.7% (inactive)
17 | O=C(O)c1nc(-c2ccccc2)oc1N1CCOCC1 | 86.3% (inactive)
18 | O=C1CCCCC1(c1ccccc1)c1ccccc1 | 99.7% (inactive)
19 | NC1N=C(SCC(=O)N2CCN(c3cc4c(cc3F)c(=O)c(C(=O)O)cn4C3CC3)CC2)NC(=O)/C1=C/c1ccc(Cl)cc1 (stereo not given) | 106% (inactive)
20 | CN1CCN(CCCOc2ccc3nc(Nc4ccc(Cl)c(C(F)(F)F)c4)ccc3c2)CC1 | 46% (inactive)

Row | Structure (SMILES) | growth
21 | O=C(NNC(=O)N1c2ccccc2C=Cc2ccccc21)c1ccccc1 | 109% (inactive)
22 | Cc1ccc2ccccc2c1C[n+]1ccccc1 | 95.1% (inactive)
23 | COc1ccc(-c2nc3sc(-c4cc(OC)c(OC)c(OC)c4)nn3c2/C=C2/C(=O)Nc3ccc(F)cc32)cc1 | 30.3% (inactive)
24 | COc1ccc(-c2c(N)n[nH]c2-c2cc(OC)c(OC)c(OC)c2)cc1 | -8.33% (active)
25 | COc1ccc(-c2nc(-c3nc4cc(C)c(C)cc4[nH]3)cc3c2[nH]c2ccccc23)cc1 | 56.9% (inactive)
26 | N#Cc1c(-c2ccccc2)cc(-c2ccccc2)n(CC(=O)NO)c1=O | 39.4% (inactive)
27 | O=S(=O)(CC(O)(c1ccccc1)c1ccccc1)CC(O)(c1ccccc1)c1ccccc1 | 65.3% (inactive)
28 | COc1ccc(/C=C\c2cc(OC)c(OC)c(OC)c2)cc1OC(=O)c1cccc(Cn2cc(CCOC(=O)c3cccc(Cn4nnc5c4C(=O)c4ccccc4C5=O)c3)nn2)c1 | 5.15% (active)
29 | O=C1c2ccccc2-c2ccccc2C1(Cl)Cl | -7.35% (active)
30 | CSc1nc2c(c(=O)[nH]1)C(c1ccc(C)cc1)C=C(C(=O)O)N2 (stereo not given) | 86.3% (inactive)
31 | Cc1cc(N/N=C/c2nc(-c3ccc(Br)cc3)oc2C)c2cc(Cl)ccc2n1 | 106% (inactive)
32 | O=S1(=O)CCC(N(/N=C/c2ccco2)c2ccccc2)C1 (stereo not given) | 94.3% (inactive)
33 | Nc1cc2c([nH]c[n+]2CC#CCCl)c(SCC#CCCl)n1 | 47.3% (inactive)
34 | N#Cc1ccc(N2Cc3ccccc3OC3=C2C(=O)c2c(O)ccc(O)c2C3=O)cc1 | -14.4% (active)
35 | c1ccc(-c2nnc(-c3ccccn3)s2)nc1 | 142% (inactive)
36 | CCc1cnc(=S)n(-c2ccccc2)c1 | 108% (inactive)
37 | O=C(Nc1ccncc1)C(=O)c1cn(S(=O)(=O)c2ccccc2F)c2ccccc12 | 12.1% (inactive)
38 | C=C[C@@H]1C[C@H](O)Cc2c(C)cc(C)cc2N1 | 99.9% (inactive)
39 | COc1cc(-c2ncn(/C=C\C(=O)OC(C)C)n2)cc(C(F)(F)F)c1 | -7.75% (active)
40 | CN(C)c1ncnc2c1ccn2C1OC(CO)C(O)C1O (stereo not given) | 17.5% (inactive)
